This is a sample that favours compounds with a hit; in the whole collection about 7.3% have one here.
HCMV inh – blocks human cytomegalovirus replication; HFF cells, HCMV-luciferase reporter, 72 h; hits give low values; activity change, negative = inhibition, % at 57.5 µM; 410,000 compounds, 4.5% hits; in the data active = activity change below about -60%; inconclusive = no clear call, values can overlap the other calls; inactive = above about -39%
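After 16 h attachment at 37C, HFF cells received test compound and HCMV-luciferase (1 PFU/cell); reporter luminescence read 72 h later, data normalized against buffer-only and known inhibitor Salinomycin.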
FMDV inh – foot and mouth disease virus antiviral activity; FMDV antiviral cell-based qHTS; Potency, µM (series often up to 57.9 µM), actives largely listed as inhibitors; 410,000 compounds, 1.2% hits; AID 1159524; calls by dose curve; tested in HEK293T cells; note: read-out not given here; nearly all actives have a fitted effect of over 45% in size
VACV Venus inh – inhibitors of vaccinia virus (Venus reporter); Potency, µM (highest dose often 36.5 µM), hits mostly inhibitors; 330,000 compounds, 0.46% hits; AID 720580; Vaccinia virus Venus reporter expression, fluorescence; calls by dose curve; tested in A549 cells; note: nearly all actives have a fitted effect of over 30% in size
VACV mCherry inh – vaccinia inhibition (mCherry reporter); Vaccinia virus mCherry reporter infection, fluorescence; Potency, µM (doses to about 36.5 µM), actives largely listed as inhibitors; 310,000 compounds, 0.63% hits; AID 720579; calls by dose curve; tested in A549 cells; note: nearly all actives have a fitted effect of over 35% in size
HCV inhibitor – HCV inhibition. 340,000 compounds, 3.4% hits. AID 651820. Potency, µM (highest dose often 41.8 µM), hits mostly inhibitors. Huh7.5.1 HCVcc-Cre infection, luciferase reporter, 44 h; active = well fitted inhibition curve with a large enough effect; inconclusive = small, poorly fitted or top-dose-only effect, or another doubt; inactive = no such curve, though single readings can be large or run the other way
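Luciferase read-out (15 sec integration) after a 15 min room-temperature substrate step quantifies HCVcc-Cre infection. Cells, 1,000 per well, had compound added 4 h post-plating, then virus at ~0.5 moi, and were cultured 44 h.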
Large screens that a line does not name were inactive.

O=C(c1cnc(Cl)c(Cl)c1)N1CCN(S(=O)(=O)c2ccc3ccccc3c2)CC1	FMDV inh inconclusive, HCV inhibitor 11.2µM
CCS(=O)(=O)c1ncc(Cl)c(C(=O)Nc2ccc(S(=O)(=O)N3CCCC(C)C3)cc2)n1 (centres undefined)	HCMV inh -101.3, FMDV inh 10µM, VACV Venus inh inconclusive, VACV mCherry inh inconclusive, HCV inhibitor 12.6µM
CC1CC1C(=O)Nc1nc(-c2ccc(Cl)s2)cs1 (centres undefined)	VACV mCherry inh inconclusive, HCV inhibitor inconclusive
O=C1CN(C(=O)CSc2nc3ccccc3c(=O)n2Cc2ccc(F)cc2)c2ccccc2N1	HCMV inh -64, HCV inhibitor inconclusive
COc1ccccc1NC(=S)NNC(=O)c1cc(C)nn1C	HCMV inh -103
Oc1c(C(c2ccco2)N2CCN(C(c3ccccc3)c3ccccc3)CC2)sc2ncnn12 (centres undefined)	HCV inhibitor 14µM
COc1ccc(CC(=O)Nc2sc3c(c2C(=O)Nc2ccccc2)CCCCC3)cc1	HCMV inh inconclusive (no result: HCV inhibitor)
COc1cccc(/C=C2\SC(=S)N(CCC(=O)N3CCCCC3CCO)C2=O)c1 (centres undefined)	HCMV inh -98.3, HCV inhibitor inconclusive (no result: VACV Venus inh, VACV mCherry inh)
O=C(NC1CCCCCCC1)c1ccco1	none (no result: VACV Venus inh, VACV mCherry inh)
CCOC(=O)Cc1nnc(Nc2cc(C)ccc2C)c2ccccc12	HCMV inh -60
CCCCc1nc(N2CCN(C(=O)c3ccco3)CC2)c(C#N)c2c1CCCC2	FMDV inh inconclusive, HCV inhibitor 14µM (no result: VACV Venus inh, VACV mCherry inh)
CN(C)C(=O)c1ccc(NC(=O)COc2cccc3c2OC(C)(C)C3)cc1	HCMV inh -101, HCV inhibitor inconclusive
CCOc1ccc2oc(=O)cc(CN3CCN(c4cc(C)ccc4C)CC3)c2c1	none (no result: HCV inhibitor)
CCCc1[nH]nc2c1C(c1ccncc1)C(C#N)=C(N)O2 (centres undefined)	none (no result: VACV mCherry inh)
CCCCn1c(SCN2C(=O)c3ccccc3C2=O)nc2cc(S(N)(=O)=O)ccc21	none (no result: VACV mCherry inh)
O=C1NC(=S)N(c2ccccc2F)C(=O)/C1=C\c1cccs1	FMDV inh 32µM
COc1ccc(CCN2C(=O)c3oc4cc(C)cc(C)c4c(=O)c3C2c2ccc(F)cc2)cc1OC (centres undefined)	none (no result: HCV inhibitor)
Cc1ccc(C(=O)N2CCN(c3cccc(Cl)c3)CC2)cc1-n1c(C)nc2cccnc21	FMDV inh inconclusive (no result: HCV inhibitor)
COC(=O)C1=C(C)NC(C)=C([N+](=O)[O-])[C@@H]1c1ccccc1C(F)(F)F	none (no result: HCMV inh, VACV Venus inh, VACV mCherry inh, HCV inhibitor)
CCOC(=O)C1(C)CCCCCN1C(=O)c1csnn1 (centres undefined)	VACV Venus inh inconclusive (no result: HCV inhibitor)
COc1ccccc1Nc1nc(NCC2CCCO2)c2ccccc2n1 (centres undefined)	HCMV inh inconclusive, FMDV inh inconclusive, HCV inhibitor 10µM
Cc1nn(Cc2ccc(Cl)cc2Cl)c(C)c1NC(=O)CCl	HCMV inh inconclusive, FMDV inh 22µM, HCV inhibitor 13µM (no result: VACV Venus inh, VACV mCherry inh)
O=C(Nc1ccc2oc(-c3ccccc3)nc2c1)c1cc(-n2cnnc2)ccc1Cl	HCV inhibitor inconclusive (no result: VACV Venus inh, VACV mCherry inh)
COc1ccc(NC(=O)C(NC(=O)Cc2cccs2)c2ccccc2)cc1 (centres undefined)	HCMV inh -68
CC(C)(C)C1CCC(=O)N(CCSc2ccccc2)CC1 (centres undefined)	HCV inhibitor 3.55µM
Cc1nc2[nH]c(=S)[nH]c(=O)c2nc1C	none
CC(=O)N1CCc2c(sc(NC(=O)c3ccc([N+](=O)[O-])o3)c2C#N)C1	HCMV inh -98 (no result: VACV Venus inh, VACV mCherry inh)
CCOc1ccc(-c2nnc(SCC(=O)Nc3cccc(C#N)c3)o2)cc1	none (no result: HCV inhibitor)
Nc1cc(-c2ccc(Br)cc2)nn1S(=O)(=O)c1ccccc1	HCMV inh inconclusive, FMDV inh inconclusive
Cc1ccc(NC(=O)c2cccc(Oc3ccc([N+](=O)[O-])cc3)c2)c(C(=O)O)c1	none (no result: VACV Venus inh, VACV mCherry inh)
COC(CN(C(=O)CCl)C(C(=O)NC1CCCCC1)c1ccccc1C)OC (centres undefined)	HCMV inh -96.7, FMDV inh inconclusive, VACV Venus inh 11.2µM, VACV mCherry inh 12.6µM, HCV inhibitor 10µM
O=C1NC(Cc2ccc(O)cc2)c2nc3cc(F)ccc3c(=O)n2-c2cc(Cl)ccc21 (centres undefined)	none (no result: FMDV inh, VACV Venus inh, VACV mCherry inh)
Cc1cccc(-c2noc(-c3ccc(N4CCN(C)CC4)c([N+](=O)[O-])c3)n2)c1	HCMV inh -78 (no result: HCV inhibitor)
COc1ccccc1CN1CCC2(CC1)CCN(S(=O)(=O)c1ccccc1)CC2	none (no result: HCMV inh, VACV Venus inh, VACV mCherry inh, HCV inhibitor)

Source: PubChem (National Center for Advancing Translational Sciences (NCATS))
